Experimental data from PubChem BioAssay (NCI).
This is part of a sample that, as a whole, favours compounds with a hit. Of some 79,000 tested, about 15% had one in any assay. Active and inactive are the calls of the source. Rule as the data show it: active = growth inhibition above about 70%; inactive = the rest.

Assays:
[1] = NCI Yeast Anticancer Drug Screen. Data for the rad52 strain (AID 147);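 also: 0% = growth of vehicle-treated control cultures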; settings: S. cerevisiae rad52 mutant growth inhibition, hits give high values
Summary of the method: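 Here a repair-compromised yeast strain receives each compound; its growth is then quantified and normalised to vehicle-only controls.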

[2] = NCI Yeast Anticancer Drug Screen. Data for the wt1 strain (AID 149);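 also: 0% = growth of vehicle-treated wt1 cultures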; settings: S. cerevisiae wt1 strain (SPY 50644) growth inhibition, hits give high values
Summary of the method: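 Readout: yeast growth inhibition, normalised to vehicle controls, in the wt1 strain exposed to test compounds.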

[3] = NCI Yeast Anticancer Drug Screen. Data for the rad50EPP+ strain (AID 151);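 also: 0% = growth of vehicle-treated control cultures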; settings: S. cerevisiae rad50 mutant strain, hits give high values
Summary of the method: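 Read-out is yeast growth inhibition relative to vehicle; cells used were the rad50EPP+ strain.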

[4] = NCI Yeast Anticancer Drug Screen. Data for the mgt1 strain (AID 153); settings: S. cerevisiae mgt1 mutant growth inhibition, hits give high values
Summary of the method: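 Measured: inhibition of mgt1 yeast growth by compound, normalized to vehicle-treated cultures.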

[5] = NCI Yeast Anticancer Drug Screen. Data for the rad50 strain (AID 155);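 also: 0% = growth of vehicle-only cultures of the same strain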; settings: S. cerevisiae rad50 strain growth inhibition, hits give high values
Summary of the method: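 Compounds were tested on a yeast strain with an engineered DNA damage repair alteration; the reported value is growth inhibition normalised to vehicle treatment.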

[6] = NCI Yeast Anticancer Drug Screen. Data for the mec2-1 strain (AID 157); settings: S. cerevisiae mec2-1 strain, hits give high values
Summary of the method: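 Using mec2-1 yeast: add compound, measure growth, express inhibition versus vehicle-treated cultures.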

[7] = NCI Yeast Anticancer Drug Screen. Data for the rad14 strain (AID 159);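 also: 0% = growth of vehicle-treated control cultures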; settings: S. cerevisiae rad14 strain growth inhibition, hits give high values
Summary of the method: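 Compound-treated yeast with a defined DNA-repair lesion; growth inhibition normalised to vehicle-treated cultures.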

[8] = NCI Yeast Anticancer Drug Screen. Data for the sgs1 mgt1 strain (AID 161);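 also: 0% = growth of cultures given vehicle only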; settings: S. cerevisiae sgs1 mgt1 strain, hits give high values
Summary of the method: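 This yeast growth screen uses a strain with defined DNA-repair lesions; compound-treated growth is compared with vehicle-treated growth.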

[9] = NCI Yeast Anticancer Drug Screen. Data for the CLN2oe strain (AID 163);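 also: 0% = growth of vehicle-only control cultures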; settings: S. cerevisiae CLN2oe strain, hits give high values
Summary of the method: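 Whole-cell yeast growth assay. A strain engineered for altered cell-cycle control received compound, and inhibition relative to vehicle-treated cultures was recorded.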

[10] = NCI Yeast Anticancer Drug Screen. Data for the cln2 rad14 strain (AID 165);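 also: 0% = growth equal to vehicle treated cultures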; settings: S. cerevisiae cln2 rad14 strain, hits give high values
Summary of the method: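 Yeast strain cln2 rad14, bearing defects in cell cycle control and DNA repair, serves as the test system; values reflect growth inhibition compared with vehicle.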

[11] = NCI Yeast Anticancer Drug Screen. Data for the bub3 strain (AID 167); settings: S. cerevisiae bub3 mutant strain, hits give high values
Summary of the method: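 Growth of a checkpoint-deficient yeast mutant is measured after compound exposure. Values represent inhibition relative to vehicle.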

[12] = NCI Yeast Anticancer Drug Screen. Data for the wt2 strain (AID 169);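 also: 0% = growth of vehicle-treated yeast cultures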; settings: S. cerevisiae wt2 strain growth inhibition, hits give high values
Summary of the method: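 Treated yeast vs. vehicle-treated yeast: growth inhibition determined.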

[13] = NCI Yeast Anticancer Drug Screen. Data for the sgs1 strain (AID 173);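 also: 0% = growth of vehicle-only control cultures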; settings: S. cerevisiae sgs1 mutant, hits give high values
Summary of the method: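 A genetically defined yeast mutant is incubated with the test compound, and its growth is compared to that of the same strain given vehicle.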

[14] = NCI Yeast Anticancer Drug Screen. Data for the mlh1 rad18 strain (AID 175); settings: S. cerevisiae mlh1 rad18 strain growth inhibition, hits give high values
Summary of the method: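 Steps: expose repair-defective yeast to compound; measure growth; express inhibition against vehicle-treated controls.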

[15] = NCI Yeast Anticancer Drug Screen. Data for the rad18 strain (AID 177); settings: S. cerevisiae rad18 mutant growth inhibition, hits give high values
Summary of the method: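 Measured value is growth inhibition of a yeast strain bearing a DNA repair alteration, referenced to vehicle-treated cells.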

[16] = NCI Yeast Anticancer Drug Screen. Data for the mlh1 strain (AID 171);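 also: 0% = growth of vehicle-treated control cultures of the same strain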; settings: S. cerevisiae mlh1 strain growth inhibition, hits give high values
Summary of the method: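 A yeast strain with a defined genetic lesion serves as the test organism. Cultures receive compound or vehicle, and growth is measured.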

[17] = at 5.0 µM (retest, dose inferred, filed as 0.5)
[18] = at 50.0 µM (retest, dose inferred, filed as 5.0)

Measured: growth inhibition

S=c1[nH]c2c(Cl)c(Cl)c(Cl)c(Cl)c2[nH]1
active: [1]; at 33.0 µM 97% | [1]; at 100.0 µM 94% | [2]; at 33.0 µM 98% | [2]; at 100.0 µM 96% | [3]; at 11.0 µM 81% | [3]; at 33.0 µM 96% | [3]; at 100.0 µM 95% | [4]; at 11.0 µM 78% | [4]; at 33.0 µM 99% | [4]; at 100.0 µM 93% | [5]; at 33.0 µM 98% | [5]; [18] 92% | [5]; at 50.0 µM 90% | [5]; at 100.0 µM 96% | [6]; at 33.0 µM 98% | [6]; [18] 98% | [6]; at 50.0 µM 91% | [6]; at 100.0 µM 96% | [7]; at 33.0 µM 99% | [7]; at 100.0 µM 96% | [8]; [18] 97% | [9]; at 33.0 µM 97% | [9]; at 100.0 µM 95% | [10]; [18] 95% | [11]; at 33.0 µM 98% | [11]; [18] 95% | [11]; at 100.0 µM 95% | [12]; at 33.0 µM 96% | [12]; at 100.0 µM 96% | [13]; at 33.0 µM 97% | [13]; at 100.0 µM 96% | [14]; [18] 95% | [14]; at 50.0 µM 90.5% | [15]; at 33.0 µM 97% | [15]; at 100.0 µM 95%
inactive: [1]; at 1.2 µM 13% | [1]; at 3.7 µM 6% | [1]; at 11.0 µM 45% | [2]; at 1.2 µM 16% | [2]; at 3.7 µM -4% | [2]; at 11.0 µM 33% | [3]; at 1.2 µM 13% | [3]; at 3.7 µM 20% | [4]; at 1.2 µM 9% | [4]; at 3.7 µM 15% | [5]; at 1.2 µM -5% | [5]; at 3.7 µM -2% | [5]; [17] 33% | [5]; at 11.0 µM 59% | [6]; at 1.2 µM -28% | [6]; at 3.7 µM -11% | [6]; [17] 44% | [6]; at 11.0 µM 48% | [7]; at 1.2 µM -11% | [7]; at 3.7 µM 4% | [7]; at 11.0 µM 50% | [8]; [17] -10% | [9]; at 1.2 µM 9% | [9]; at 3.7 µM 3% | [9]; at 11.0 µM 48% | [10]; [17] 61% | [11]; at 1.2 µM -5% | [11]; at 3.7 µM 4% | [11]; [17] 44% | [11]; at 11.0 µM 66% | [12]; at 1.2 µM -12% | [12]; at 3.7 µM -3% | [12]; at 11.0 µM 24% | [13]; at 1.2 µM -3% | [13]; at 3.7 µM 10% | [13]; at 11.0 µM 54% | [14]; [17] 26% | [15]; at 1.2 µM 5% | [15]; at 3.7 µM 12% | [15]; at 11.0 µM 42%

Nc1nc(F)nc2c1ncn2C1OC(COP(=O)(O)O)C(O)C1O (stereo unspecified)
inactive: [1]; at 1.2 µM 2% | [1]; at 3.7 µM 5% | [1]; at 11.0 µM 12% | [1]; at 33.0 µM 22% | [1]; at 100.0 µM 52% | [2]; at 1.2 µM 1% | [2]; at 3.7 µM 1% | [2]; at 11.0 µM 2% | [2]; at 33.0 µM 5% | [2]; at 100.0 µM 2% | [3]; at 1.2 µM 3% | [3]; at 3.7 µM 12% | [3]; at 11.0 µM 26% | [3]; at 33.0 µM 43% | [3]; at 100.0 µM 67% | [4]; at 1.2 µM -3% | [4]; at 3.7 µM 0% | [4]; at 11.0 µM 2% | [4]; at 33.0 µM 5% | [4]; at 100.0 µM 12% | [5]; at 1.2 µM 3% | [5]; at 3.7 µM 9% | [5]; at 11.0 µM 18% | [5]; at 33.0 µM 32% | [5]; at 50.0 µM 11.1% | [5]; at 100.0 µM 61% | [6]; at 1.2 µM 1% | [6]; at 3.7 µM 7% | [6]; at 11.0 µM 13% | [6]; at 33.0 µM 27% | [6]; at 50.0 µM 4.2% | [7]; at 1.2 µM -1% | [7]; at 3.7 µM -2% | [7]; at 11.0 µM 2% | [7]; at 33.0 µM 5% | [7]; at 100.0 µM 19% | [8]; at 50.0 µM -1.15% | [9]; at 1.2 µM -4% | [9]; at 3.7 µM -5% | [9]; at 11.0 µM -5% | [9]; at 33.0 µM -5% | [9]; at 100.0 µM -2% | [10]; at 50.0 µM -3.75% | [11]; at 1.2 µM -8% | [11]; at 3.7 µM -8% | [11]; at 11.0 µM -3% | [11]; at 33.0 µM -10% | [11]; at 50.0 µM -29.9% | [11]; at 100.0 µM -1% | [12]; at 1.2 µM -2% | [12]; at 3.7 µM 1% | [12]; at 11.0 µM 1% | [12]; at 33.0 µM 6% | [12]; at 100.0 µM 18% | [16]; at 1.2 µM 0% | [16]; at 3.7 µM 2% | [16]; at 11.0 µM 5% | [16]; at 33.0 µM 9% | [16]; at 100.0 µM 19% | [13]; at 1.2 µM 18% | [13]; at 3.7 µM 30% | [13]; at 11.0 µM 39% | [13]; at 33.0 µM 47% | [13]; at 100.0 µM 53% | [14]; at 50.0 µM -26.4% | [15]; at 1.2 µM -2% | [15]; at 3.7 µM -1% | [15]; at 11.0 µM 1% | [15]; at 33.0 µM 5% | [15]; at 100.0 µM 19%
active: [6]; at 100.0 µM 87%

CC(=O)[O-].O=C([CH-]C(=O)c1ccccc1)c1ccccc1.O=C([CH-]C(=O)c1ccccc1)c1ccccc1.[Sm+3]
active: [1]; at 11.0 µM 80% | [1]; at 33.0 µM 97% | [1]; at 100.0 µM 98% | [2]; at 33.0 µM 98% | [2]; at 100.0 µM 97% | [3]; at 3.7 µM 70% | [3]; at 33.0 µM 70% | [3]; at 100.0 µM 79% | [4]; at 33.0 µM 98% | [4]; at 100.0 µM 98% | [7]; at 11.0 µM 97% | [7]; at 33.0 µM 99% | [7]; at 100.0 µM 98% | [9]; at 33.0 µM 97% | [9]; at 100.0 µM 97% | [12]; at 33.0 µM 98% | [12]; at 100.0 µM 98% | [16]; at 11.0 µM 70% | [16]; at 33.0 µM 98% | [16]; at 100.0 µM 99% | [13]; at 33.0 µM 97% | [13]; at 100.0 µM 97% | [15]; at 33.0 µM 98% | [15]; at 100.0 µM 97%
inactive: [1]; at 1.2 µM 4% | [1]; at 3.7 µM -2% | [2]; at 1.2 µM 4% | [2]; at 3.7 µM 4% | [2]; at 11.0 µM 25% | [3]; at 1.2 µM 35% | [3]; at 11.0 µM 52% | [4]; at 1.2 µM 0% | [4]; at 3.7 µM 6% | [4]; at 11.0 µM 50% | [7]; at 1.2 µM 6% | [7]; at 3.7 µM 7% | [9]; at 1.2 µM -3% | [9]; at 3.7 µM 6% | [9]; at 11.0 µM 45% | [12]; at 1.2 µM 1% | [12]; at 3.7 µM 8% | [12]; at 11.0 µM 65% | [16]; at 1.2 µM 3% | [16]; at 3.7 µM 8% | [13]; at 1.2 µM 2% | [13]; at 3.7 µM 7% | [13]; at 11.0 µM 59% | [15]; at 1.2 µM 5% | [15]; at 3.7 µM 12% | [15]; at 11.0 µM 43%
